# Assay results from PubChem BioAssay (Tox21).
# Records with an inconclusive call do not appear. Activity calls are given as the source filed them. Calls come from the whole dose curve; as a rule, active = well fitted cell-killing curve with a large enough effect in the repeat runs; inconclusive = weak or mixed curves, or effect the other way; inactive = flat fitted curve, though single readings scatter.
# Experiment: qHTS RealTime-Glo MT Cell Viability Assay in HEK293 cells - 0 hour (AID 1224880); note: top concentration of the series differs between compounds; nearly all actives have a fitted effect of over 45% in size
# Conditions: RealTime-Glo luminescence; series mostly up to 76.8 µM; activity change, negative = cytotoxicity: at the top concentration
# Description: U.S. Tox21 Program National Center for Advancing Translational Sciences [NCATS] NIH Chemical Genomics Center [NCGC] U.S. Environmental Protection Agency [EPA] National Institutes of Environmental Health Sciences [NIEHS] National Toxicology Program [NTP] U.S. Food and Drug Administration [FDA] Tox21 Assay Overview: Measure of cell viability is critical in the cell-base assay. Analysis of cell viability is necessary for the characterization of cell responses to cytotoxic drugs and environmental stress. A RealTime-Glo MT Cell Viability Assay to monitor cell viability in real time of continues cell culture during 40 hours of compound treatment was used to screen Tox21 10K library compounds in Hek293 cells. The RealTime-Glo MT Cell Viability Assay is a nonlytic, homogeneous, bioluminescent method to measure cell viability in real time using a simple, plate-based method. The assay involves adding NanoLuc luciferase and a cell-permeant prosubstrate to cells in culture. Viable cells reduce the proprietary prosubstrate to generate a substrate for NanoLuc luciferase. This substrate diffuses from cells into the surrounding culture medium, where it is rapidly used by the NanoLuc Enzyme to produce a luminescent signal. The signal correlates with the number of viable cells, making the assay well suited for cytotoxicity studies.
# Tox21 Assay Protocol Summary: The mixture of Hek293 cell suspension and reagents were dispensed at 600cells/6 ul/well in 1536-well tissue culture treated black solid bottom plates using a Multidrop dispenser. After the assay plates were incubated at a 37 C/5% CO2 incubator for 5 hours, 23 nL of compounds dissolved in DMSO, positive and negative controls was transferred to the assay plate by a pintool work station. The plates were incubated at 37 C for 40 hours. The luminescence intensity were measured at 0h, 8h, 16h, 24h, 32h and 40h time points using ViewLux plate reader during compound treatment.
# % is set by controls: 0 for no effect and ±100 for the full control effect.
row,SMILES,"activity change, negative = cytotoxicity"
1,Cc1c(-c2ccccc2)oc2c(C(=O)OCCN3CCCCC3)cccc2c1=O,-5.59% [at 35.3 µM] (inactive)
2,CC(C)(C)C1CCCCC1=O (stereo not given),3.7% (inactive)
3,CC(=O)Oc1cc(C(C)C)c(OCCN(C)C)cc1C,4.14% [at 35.3 µM] (inactive)
4,C[C@@H]1CN(c2c(F)c(F)c3c(=O)c(C(=O)O)cn(C4CC4)c3c2F)C[C@H](C)N1,0.0765% [at 15.8 µM] (inactive)
5,CCCCC(CC)COC(=O)COc1cc(Cl)c(Cl)cc1Cl (stereo not given),-17.5% (inactive)
6,CCc1cc2cc(OC)c(OC)cc2c(Cc2ccccc2)n1,-10.6% [at 35.3 µM] (inactive)
7,CCCNC(C)(C)COC(=O)c1ccccc1,-2.95% [at 35.3 µM] (inactive)
8,CCCCCCCCOC(=O)CCCCCCCCC(=O)OCCCCCCCC,7.49% (inactive)
9,Cc1cccc(C)c1NC(=O)CN1CCCCCC1,-7.68% [at 35.3 µM] (inactive)
10,CCCOCCC,15.5% (inactive)
11,OCC(CBr)(CBr)CBr,1.07% (inactive)
12,CC(C)(CO)[C@@H](O)C(=O)NCCC(=O)O,5.14% (inactive)
13,CC(=O)OC1C2(C)CCC(C2)C1(C)C (stereo not given),4.91% (inactive)
14,C[C@]12CCC(=O)C=C1CC[C@@H]1[C@@H]2CC[C@@]2(C)[C@H]1CC[C@]2(O)C(=O)CO,-15.1% [at 35.3 µM] (inactive)
15,NC(Cc1ccc(F)cc1)C(=O)O (stereo not given),-1.64% [at 6.97 µM] (inactive)
16,CCc1cc(Cl)c(OC)c(C(=O)NC[C@@H]2CCCN2CC)c1O,22.2% [at 35.3 µM] (inactive)
17,CC(C)CC(=O)OCc1ccccc1,4.95% (inactive)
18,C1CSCCS1,12.4% (inactive)
19,COc1ccc2nc(NC(=O)Nc3ccccc3)sc2c1,10.4% [at 35.3 µM] (inactive)
20,C1CCOC1,-1.81% (inactive)

row,SMILES,"activity change, negative = cytotoxicity"
1,CC1(C)S[C@@H]2[C@H](NC(=O)C(C(=O)O)c3ccccc3)C(=O)N2[C@H]1C(=O)O (stereo not given in full),3.91% [at 35.3 µM] (inactive)
2,O=c1[nH]c(=O)n([C@H]2C[C@H](O)[C@@H](CO)O2)cc1C(F)(F)F,7.74% [at 35.3 µM] (inactive)
3,NC/C=C/C(=O)O,7.67% [at 35.3 µM] (inactive)
4,CCOc1ccc2nc(N)sc2c1,3.27% (inactive)
5,COC(=O)C(C)O (stereo not given),0.537% (inactive)
6,CCCC(CCC)(C(=O)OCC)C(=O)OCC,-2.29% [at 35.3 µM] (inactive)
7,CN(C)CC[C@@H](c1ccc(Cl)cc1)c1ccccn1,-2.99% [at 35.3 µM] (inactive)
8,O=C(O)[C@@H]1CSCN1,-1.38% [at 35.3 µM] (inactive)
9,Cc1ccccc1C(=O)Nc1ccc(C(=O)N2CCCC(O)c3cc(Cl)ccc32)c(C)c1 (stereo not given),-2.62% [at 35.3 µM] (inactive)
10,COc1cc2c(cc1N)oc1ccccc12,-2.17% (inactive)
11,Cc1cc2nc(N)sc2cc1C,3.88% (inactive)
12,O=C1N(c2ccccc2)c2ccccc2C1(Cc1ccncc1)Cc1ccncc1,-0.0515% [at 35.3 µM] (inactive)
13,CCCCCCCOC(=O)CCC,7.09% (inactive)
14,CCOC(=O)CS,0.04% (inactive)
15,Cc1cn([C@@H]2O[C@H](CO)[C@@H](O)[C@@H]2F)c(=O)[nH]c1=O,4.33% [at 35.3 µM] (inactive)
16,Cc1cc2c(s1)Nc1ccccc1N=C2N1CCN(C)CC1,-0.708% [at 35.3 µM] (inactive)
17,CN(C)CCOc1ccccc1Cc1ccccc1,17.6% [at 35.3 µM] (inactive)
18,CCN(CC)C(=O)N(CC)CC,2.54% (inactive)
19,NCCCN1CCN(CCCN)CC1,0.692% (inactive)
20,Cc1onc(-c2ccccc2)c1C(=O)Cl,-3.35% [at 35.3 µM] (inactive)
